Assay [1] is described as follows: qHTS assay to identify small molecule antagonists of the progesterone receptor (PR) signaling pathway - cell viability counter screen (AID 1346798). Further: series mostly up to about 92 µM; nearly all actives have a fitted effect of over 50% in size. In short, it runs like this:
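PR-UAS-bla HEK293T cells in medium with 2% charcoal-stripped FBS were treated with compounds plus R5020 for 16 hr at 37C. Cell viability was then read by CellTiter-Glo luminescence after 30 min at room temperature in the same wells.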

Assay [2] is described as follows: qHTS assay to identify small molecule agonists of the progesterone receptor (PR) signaling pathway - cell viability counter screen (AID 1346799; calls by dose curve; further: nearly all actives have a fitted effect of over 45% in size). In short, it runs like this: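 PR-UAS-bla HEK293T cells, 3,000 per well in medium with 2% charcoal-stripped FBS, were preincubated 6 hr at 37C, then exposed to compounds for 16 hr; viability was read as CellTiter-Glo luminescence after 30 min at room temperature.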
On the technique in general: In qHTS, concentration-response curves come from the screen itself.

Assay [3] can be described thus: qHTS assay to identify small molecule antagonists of the TGF-beta/Smad signaling pathway - cell viability counter screen (AID 1346824). Further: nearly all actives have a fitted effect of over 50% in size. In short, it runs like this:
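Cytotoxicity counter-screen run in the same wells as the beta-lactamase Smad reporter read: CellTiter-Glo luminescence after 30 min at room temperature. HEK 293T SBE-bla cells had 5 hr compound exposure at 37 C with TGF-beta1 (0.25 ng/mL stock).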

The nature of assay [4]: qHTS assay to identify small molecule agonists of the TGF-beta/Smad signaling pathway - cell viability counter screen (AID 1346829). Further: top concentration of the series differs between compounds; nearly all actives have a fitted effect of over 45% in size. In short, it runs like this:
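Cytotoxicity counter screen: CellTiter-Glo luminescence (30 min, room temperature) measured in the SBE-bla HEK 293T reporter wells after 5 hr compound treatment at 37 C and the 2 hr substrate step.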

The target in assay [5] is Thyrotropin-releasing hormone receptor (Homo sapiens) (UniProt P34981). The assay is described as follows: qHTS assay to identify small molecule antagonists of the thyrotropin-releasing hormone receptor (TRHR) signaling pathway (AID 1346877; active means well fitted inhibition curve with a large enough effect in the repeat runs, not every such curve was filed as active; further: series mostly up to about 51 µM). The procedure, abridged: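 Screening used HEK293 cells engineered with TRHR, with a brief 5 min room-temperature compound exposure preceding addition of TRH to 1 nM. The read-out was kinetic calcium-dye fluorescence, concentration-response from 15 doses in triplicate.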
Thyrotropin-releasing hormone receptor (Homo sapiens), sequence (P34981 whole entry, looked up): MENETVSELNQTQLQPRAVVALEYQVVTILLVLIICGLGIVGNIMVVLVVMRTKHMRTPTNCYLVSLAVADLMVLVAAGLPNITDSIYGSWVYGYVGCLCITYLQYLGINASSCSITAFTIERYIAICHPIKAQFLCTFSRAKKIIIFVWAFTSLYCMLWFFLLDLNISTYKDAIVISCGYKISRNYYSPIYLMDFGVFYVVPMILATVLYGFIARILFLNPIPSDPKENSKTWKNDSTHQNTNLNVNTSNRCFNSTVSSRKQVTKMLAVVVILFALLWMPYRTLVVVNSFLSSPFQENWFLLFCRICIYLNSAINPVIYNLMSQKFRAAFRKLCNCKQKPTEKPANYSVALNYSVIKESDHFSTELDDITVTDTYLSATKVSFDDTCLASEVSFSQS

Assay [6] can be described thus: Human pregnane X receptor (PXR) small molecule agonists, qHTS cell viability counter screen (AID 1346977). Further: nearly all actives have a fitted effect of over 50% in size. The procedure, abridged: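 PXR-Luc HepG2 cells in medium with 5% charcoal-stripped FBS were pre-incubated 5hr, then exposed to compounds for 24hr at 37C. Viability was read in the same wells by CellTiter-Fluor fluorescence, reagent added after 23hr with a 1hr incubation.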

Assay [7] can be described thus: Caspase-3/7 induction in HepG2 cells by small molecules, qHTS assay (AID 1346978). Further: nearly all actives have a fitted effect of over 15% in size. The procedure, abridged: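 Caspase-3/7 induction was measured by Caspase-Glo 3/7 luminescence (30 min, room temperature) after a 17 hr compound exposure of wild-type HepG2 cells seeded at 2,000 per well and pre-incubated 5 hr.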
Assay [8] in a line: Caspase-3/7 induction in CHO-K1 cells by small molecules, qHTS cell viability counter screen (AID 1346979). Further: nearly all actives have a fitted effect of over 35% in size. Further: potency means the concentration at half of the fitted maximal effect. The procedure, abridged:
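Wild-type CHO-K1 cells were seeded at 1,500 per well, rested 5hr at 37 C, then exposed to compounds in DMSO. After 16hr, CellTiter-Fluor reagent was added and fluorescence read 1hr later as the viability measure.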

Assay [9] in a line: Caspase-3/7 induction in CHO-K1 cells by small molecules, qHTS assay (AID 1346980). Further: nearly all actives have a fitted effect of over 15% in size. In short, it runs like this: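 Luminescent Caspase-Glo 3/7 read (30min, room temperature) quantified apoptosis induction. Cells were wild-type CHO-K1, treated with compound for 17hr at 37 C and 5% CO2.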
Assay [10] can be described thus: Caspase-3/7 induction in HepG2 cells by small molecules, qHTS cell viability counter screen (AID 1346981). Further: nearly all actives have a fitted effect of over 30% in size. Further: potency means the concentration at half of the fitted maximal effect. In short, it runs like this: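 Multiplexed with the caspase-3/7 assay: HepG2 cells, 16 hr compound treatment, CellTiter-Fluor viability detection by fluorescence.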
Assay [11] deals with Nuclear receptor subfamily 1 group I member 2 (Homo sapiens) (UniProt O75469). The assay is described as follows: Human pregnane X receptor (PXR) small molecule agonists, qHTS assay (AID 1346982). Further: nearly all actives have a fitted effect of over 35% in size. Further: potency means the concentration at half of the fitted maximal effect. The procedure, abridged:
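We seeded PXR-Luc HepG2 cells in assay medium containing 5% charcoal-stripped FBS, added compounds 5 hr later, incubated 24 hr, and read luminescence with ONE-Glo reagent.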

Assay [12] deals with Nuclear receptor subfamily 1 group I member 2 (Rattus norvegicus) (UniProt Q9R1A7). The assay is described as follows: Rat pregnane X receptor (rPXR) activation by small molecules, qHTS assay (AID 1346983). Further: nearly all actives have a fitted effect of over 20% in size. To be noted: rPXR luciferase reporter cells, One-Glo luminescence, 24 h; hits give high values. The procedure, abridged: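 Luminescent readout (One-Glo luciferase, 30 min room temperature) followed 24 hr compound treatment at 37 C of rPXR cells plated 2,000 per well and preincubated 5hr; qHTS format with compounds delivered in DMSO.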
Nuclear receptor subfamily 1 group I member 2 (Rattus norvegicus), sequence (Q9R1A7 whole entry, looked up): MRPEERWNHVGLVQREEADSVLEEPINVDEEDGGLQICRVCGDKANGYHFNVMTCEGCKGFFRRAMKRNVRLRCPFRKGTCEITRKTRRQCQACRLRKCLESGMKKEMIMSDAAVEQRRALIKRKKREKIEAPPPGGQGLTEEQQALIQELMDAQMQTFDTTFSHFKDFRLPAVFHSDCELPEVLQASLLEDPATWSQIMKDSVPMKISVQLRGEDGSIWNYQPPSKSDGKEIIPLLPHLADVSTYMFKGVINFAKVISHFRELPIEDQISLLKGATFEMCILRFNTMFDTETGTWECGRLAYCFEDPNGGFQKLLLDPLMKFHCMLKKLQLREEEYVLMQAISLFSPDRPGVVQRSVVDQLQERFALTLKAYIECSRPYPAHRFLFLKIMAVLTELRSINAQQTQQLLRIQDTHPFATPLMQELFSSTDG

Assay [13] deals with Nuclear receptor subfamily 1 group I member 2 (Homo sapiens) (UniProt O75469). The assay is described as follows: CYP3A4 induction through human pregnane X receptor (PXR) by small molecules, qHTS assay (AID 1346984). Further: nearly all actives have a fitted effect of over 40% in size. The procedure, abridged: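 qHTS, concentration-response format: HepG2 DPX-2 line, PXR/CYP3A4-luc. Exposure 24 h, 37C. Substrate Luciferin-IPA 3uM final, 3 h. Detection One-Glo, 30 min RT.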
Nuclear receptor subfamily 1 group I member 2 (Homo sapiens), sequence (O75469 whole entry, looked up): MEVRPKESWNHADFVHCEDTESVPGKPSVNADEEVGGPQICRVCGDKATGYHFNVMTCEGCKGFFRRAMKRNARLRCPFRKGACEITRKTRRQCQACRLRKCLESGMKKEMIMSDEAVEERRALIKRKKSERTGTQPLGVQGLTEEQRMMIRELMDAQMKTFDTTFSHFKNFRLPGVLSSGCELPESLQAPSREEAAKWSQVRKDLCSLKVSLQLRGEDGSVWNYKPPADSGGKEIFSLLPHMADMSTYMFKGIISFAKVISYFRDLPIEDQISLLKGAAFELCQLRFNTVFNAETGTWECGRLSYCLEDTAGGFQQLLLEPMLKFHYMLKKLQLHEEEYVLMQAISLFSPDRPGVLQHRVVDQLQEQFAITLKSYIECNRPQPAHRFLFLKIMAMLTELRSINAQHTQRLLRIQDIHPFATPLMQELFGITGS

For assay [14] the target is unchanged. Kind of assay: Human pregnane X receptor (PXR) activation by small molecules, qHTS assay (AID 1346985). Further: nearly all actives have a fitted effect of over 40% in size. In short, it runs like this: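 DPX-2 cells (HepG2 co-transfected with a PXR response element and a CYP3A4-promoter luciferase construct) were seeded at 2,000 per well, rested 5 hr at 37C, then exposed to DMSO-dissolved compounds for 24 hr. Activation was read as luciferase luminescence.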

Assay [15] addresses Cytochrome P450 2D6 (Homo sapiens) (UniProt P10635). Kind of assay: Cytochrome P450 Family 2 Subfamily D Member 6 (CYP2D6) small molecule antagonists: luciferase reporter qHTS assay (AID 1671196). Further: nearly all actives have a fitted effect of over 50% in size. Further: potency means the concentration at half of the fitted maximal effect. The procedure, abridged: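 Luminescence (RLU), read 20 min after detection reagent, indicated CYP2D6 conversion of proluciferin to luciferin during a 1 h NADPH-dependent reaction at room temperature.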

The target in assay [16] is Cytochrome P450 2C19 (Homo sapiens) (UniProt P33261). Kind of assay: Cytochrome P450 Family 2 Subfamily C Member 19 (CYP2C19) small molecule antagonists: luciferase reporter qHTS assay (AID 1671197). Further: nearly all actives have a fitted effect of over 65% in size. Further: potency means the concentration at half of the fitted maximal effect. In short, it runs like this:
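Luminescent readout of CYP2C19 activity: luciferin product detected 20 min after adding detection reagent. Before that, compound and enzyme-substrate mix preincubated 10 min at room temperature; NADPH-regenerating system started a 1 h, 37C reaction. Ketoconazole as positive control.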
Background: In a reporter assay the amount or activity of a reporter protein is the signal.

For assay [17], the target named is Progesterone receptor (Homo sapiens) (UniProt P06401). Kind of assay: qHTS assay to identify small molecule agonists of the progesterone receptor (PR) signaling pathway (AID 1346784; calls by dose curve; further: nearly all actives have a fitted effect of over 30% in size). In short, it runs like this: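 PR-UAS-bla HEK 293T cells carrying a UAS-driven beta-lactamase reporter were seeded in medium with 2% charcoal-stripped FBS, preincubated 6 hr at 37C, then exposed to compounds in DMSO for 16 hr; agonism was read by LiveBLAzer B/G FRET fluorescence.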
Progesterone receptor (Homo sapiens), sequence (P06401 whole entry, looked up): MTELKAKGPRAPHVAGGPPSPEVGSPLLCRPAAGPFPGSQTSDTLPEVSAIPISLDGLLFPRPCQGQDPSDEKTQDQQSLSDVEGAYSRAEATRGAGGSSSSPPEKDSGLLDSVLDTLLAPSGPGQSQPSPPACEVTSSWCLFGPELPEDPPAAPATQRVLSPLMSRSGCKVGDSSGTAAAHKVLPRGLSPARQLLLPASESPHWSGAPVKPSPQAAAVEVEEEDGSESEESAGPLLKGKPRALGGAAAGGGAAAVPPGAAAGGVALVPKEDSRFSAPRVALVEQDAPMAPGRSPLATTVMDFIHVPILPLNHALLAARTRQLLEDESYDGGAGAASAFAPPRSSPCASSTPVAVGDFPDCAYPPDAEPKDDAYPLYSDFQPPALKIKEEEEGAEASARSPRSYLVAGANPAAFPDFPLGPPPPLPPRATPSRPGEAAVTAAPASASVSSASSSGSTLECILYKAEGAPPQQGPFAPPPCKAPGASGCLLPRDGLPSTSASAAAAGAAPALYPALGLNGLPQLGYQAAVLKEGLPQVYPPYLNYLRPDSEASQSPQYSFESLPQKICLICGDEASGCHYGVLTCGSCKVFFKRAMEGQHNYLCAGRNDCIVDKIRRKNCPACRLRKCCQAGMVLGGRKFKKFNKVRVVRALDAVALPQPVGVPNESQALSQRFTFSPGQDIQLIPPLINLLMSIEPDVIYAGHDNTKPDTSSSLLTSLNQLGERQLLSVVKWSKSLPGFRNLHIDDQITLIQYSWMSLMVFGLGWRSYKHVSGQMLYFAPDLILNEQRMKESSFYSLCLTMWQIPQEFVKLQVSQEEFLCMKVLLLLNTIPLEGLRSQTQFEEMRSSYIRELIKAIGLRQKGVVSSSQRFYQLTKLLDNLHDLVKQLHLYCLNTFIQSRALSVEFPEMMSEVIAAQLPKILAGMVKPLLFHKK

Assay [18] is described as follows: qHTS assay to identify small molecule agonists of the TGF-beta/Smad signaling pathway (AID 1346859; active means well fitted activation curve with a large enough effect in the signal ratio in the repeat runs, not every such curve was filed as active; the % refers to the signal ratio; further: series mostly up to about 77 µM). The procedure, abridged: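 HEK 293T cells stably carrying a beta-lactamase reporter driven by the Smad binding element were seeded overnight, exposed to DMSO-dissolved compounds for 5 hr at 37 C, 5% CO2, then loaded with FRET substrate for 2 hr at room temperature.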

Assay [19] addresses Thyrotropin-releasing hormone receptor (Homo sapiens) (UniProt P34981). The assay is described as follows: qHTS assay to identify small molecule agonists of the thyrotropin-releasing hormone receptor (TRHR) signaling pathway (AID 1346891; calls by dose curve; further: series mostly up to about 58 µM). In short, it runs like this: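 TRHR-expressing HEK293 cells were plated 18 h at 37 °C/5% CO2, loaded with calcium dye 2 h at 37 °C, then given compound in DMSO; fluorescence was read kinetically for 3 min at 1 s intervals.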

Assay [20] concerns the target Progesterone receptor (Homo sapiens) (UniProt P06401). Kind of assay: qHTS assay to identify small molecule antagonists of the progesterone receptor (PR) signaling pathway (AID 1346795; active means well fitted inhibition curve with a large enough effect in the signal ratio in the repeat runs, not every such curve was filed as active; the % refers to the signal ratio). The procedure, abridged:
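PR-UAS-bla HEK293T cells carrying a UAS-driven beta-lactamase reporter were plated in medium with 2% charcoal-stripped FBS and rested 6 hr at 37C. Compounds were added with 1 nM R5020 (final) for 16 hr, then FRET substrate loaded 2 hr at room temperature.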

Values without a mark were called inactive. Results filed as inconclusive are left out. Calls of active or inactive are those of the source. Unless noted, the call rests on the fitted dose curve; in most records, active means well fitted curve in the direction sought with a large enough effect in the repeat runs; inconclusive means weak or mixed curves; inactive means no such curve, though single readings can be large; an effect the other way counts as inactive or inconclusive.
On the % scale 0 is the no-effect control and ±100 the full control effect.

Cytochrome P450 2C19 (Homo sapiens), sequence (P33261 whole entry, looked up): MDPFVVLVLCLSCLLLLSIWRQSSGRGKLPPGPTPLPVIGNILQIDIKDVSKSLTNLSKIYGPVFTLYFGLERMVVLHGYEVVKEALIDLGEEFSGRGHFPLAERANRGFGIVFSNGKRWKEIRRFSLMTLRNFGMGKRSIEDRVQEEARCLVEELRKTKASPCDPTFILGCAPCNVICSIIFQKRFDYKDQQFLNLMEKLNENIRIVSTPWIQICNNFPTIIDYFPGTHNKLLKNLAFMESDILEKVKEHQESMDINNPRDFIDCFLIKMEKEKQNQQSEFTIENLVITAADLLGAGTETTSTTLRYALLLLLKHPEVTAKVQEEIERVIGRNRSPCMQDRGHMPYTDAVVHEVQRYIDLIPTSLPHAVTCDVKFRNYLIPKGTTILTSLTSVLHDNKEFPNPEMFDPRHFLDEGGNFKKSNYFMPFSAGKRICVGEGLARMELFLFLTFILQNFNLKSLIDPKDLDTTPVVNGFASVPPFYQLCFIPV
Cytochrome P450 2D6 (Homo sapiens), sequence (P10635 whole entry, looked up): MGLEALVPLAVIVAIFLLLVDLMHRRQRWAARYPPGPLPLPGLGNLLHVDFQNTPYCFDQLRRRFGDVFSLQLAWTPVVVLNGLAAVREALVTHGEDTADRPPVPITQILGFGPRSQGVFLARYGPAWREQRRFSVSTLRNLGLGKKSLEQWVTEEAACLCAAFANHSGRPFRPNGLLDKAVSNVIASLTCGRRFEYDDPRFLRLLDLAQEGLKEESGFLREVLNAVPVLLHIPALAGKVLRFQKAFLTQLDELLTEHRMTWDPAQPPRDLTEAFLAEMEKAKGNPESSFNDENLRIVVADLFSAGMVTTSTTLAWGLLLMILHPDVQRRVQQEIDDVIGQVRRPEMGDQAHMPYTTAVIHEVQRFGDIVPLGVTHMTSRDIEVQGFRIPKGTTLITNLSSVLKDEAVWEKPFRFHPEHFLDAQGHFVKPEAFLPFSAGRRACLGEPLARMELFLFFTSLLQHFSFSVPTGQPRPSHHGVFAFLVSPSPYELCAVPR

Consider `COc1nccnc1NS(=O)(=O)c1ccc(N)cc1`, for which the Potency result in assay [1], in [2], in assay [6], in assay [7], in assay [8] and in [10] was “inactive” each time. Moreover, the Potency result in [11], in assay [13], in assay [14], in assay [15] and in assay [16] was “inactive” throughout. Further, the molecule was classed as inactive in [3], in assay [4], in assay [5] and in [9]. The max activation in assay [12] is 3.09%.
Turning to `CCOC(=O)CC(=O)c1ccccc1`, the Potency entry in assay [17], in assay [2], in assay [6], in assay [7], in [8] and in assay [10] was “inactive” in each case. Further, the call in [3], in assay [4], in assay [18], in assay [19] and in assay [9] was inactive. Moreover, the results for the Potency in assay [11] and in assay [16] were 68.6 µM (active) and 39.9 µM (active), respectively.
For the molecule `O=C(c1ccc(O)cc1)c1ccc(O)c(O)c1O`, the Potency entry in assay [17], in assay [1], in [2] and in assay [7] was “inactive” in each case. Also, the molecule was classed as inactive in [4], in assay [18], in assay [5], in [19] and in assay [9]. The Potency in assay [8] is 61.4 µM (active); in assay [10] it was 54.7 µM (active); in assay [15], 40.1 µM (active); in assay [16], 40.1 µM (active).
Regarding `CC(CC=O)CCCC(C)(C)O` (centres undefined), the Potency result in assay [20], in [1], in [6], in assay [8], in [10] and in assay [11] was “inactive” each time. The Potency entry in [13] and in [14] was “inactive” each time. The molecule was classed as inactive in [4], in [18] and in assay [9]. The max activation in assay [12] was -1.75%. In addition, the Potency in assay [15] was 39.7 µM (active); in [16], 79.2 µM (active).
For `NC(CO)C(=O)NNCc1ccc(O)c(O)c1O` (centres undefined), the Potency result in [20], in assay [1], in assay [2], in [6], in assay [7] and in [10] was “inactive” throughout. Further, in assay [14], the Potency entry is “inactive”. Moreover, the call in assay [3], in assay [4], in assay [18] and in assay [9] was inactive. Besides, the max activation in assay [12] was -1.3%.
For the molecule `C#CC(C)N(C)C(=O)Nc1ccc(Cl)cc1` (centres undefined), the Potency result in assay [17], in assay [2], in assay [6], in assay [7], in assay [8] and in [10] was “inactive” in each case. Moreover, the call in assay [3], in assay [18], in assay [19] and in assay [9] was inactive. In addition, in assay [16], the Potency was 8.93 µM (active).
Regarding `C=C1CC/C=C(\C)CC[C@@H]2[C@@H]1CC2(C)C`, the Potency entry in [1], in [2], in assay [6], in assay [7], in assay [8] and in assay [10] was “inactive” in each case. Moreover, the Potency entry in [11], in assay [15] and in assay [16] was “inactive” in each case. Further, the call in assay [3], in assay [4], in assay [18] and in [9] was inactive.
Regarding `CCOC(=O)c1ncn2c1CN(C)C(=O)c1cc(F)ccc1-2`, the Potency result in assay [20], in [1], in assay [2], in assay [6], in [7] and in assay [10] was “inactive” each time. The Potency entry in [15] and in assay [16] was “inactive” in each case. The molecule was classed as inactive in assay [3], in assay [4] and in [9].
Consider `CC(COC(C)(C)C)OCCCO` (centres undefined), for which the Potency result in assay [20], in [1], in [6], in assay [10] and in assay [11] was “inactive” each time. Moreover, the call in [3], in assay [4], in assay [18], in [5], in assay [19] and in assay [9] was inactive.

The values above are taken from PubChem BioAssay (Tox21).
